Consider 67 compounds from PubChem BioAssay AID2501 (Southern Research Specialized Biocontainment Screening …, 2010).

As usually defined, the inhibition is the drop in the measured response relative to a control, in per cent. Broadly, the IC50 is the point on the concentration scale where inhibition reaches its midpoint.

About 1,200 (55%) of roughly 2,200 compounds were called active. So high a share suggests a set chosen from earlier hits. The list shows a part of the results. A number with no mark means an inactive call. No cut-off is given here; in the data, nearly all actives have IC50 up to about 92 µM.

The nature of the assay: counter assay for TAg ATPase ADP read-out – biochemical, ADP-Hunter, fluorescence, counter-screen (AID 2501).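 For inhibition: 0% = enzyme with vehicle and 100% = reference inhibitor wells; higher means more inhibition.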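 Note: purified T antigen ATPase.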 The settings on record: series mostly up to 100 µM; inhibition: at the top concentration. (A counterscreen serves to expose hits that act by an unwanted route or on another target.)
As for `CCOc1cc(/C=C2\C(=N)N3N=C(S(=O)(=O)CC)SC3=NC2=O)ccc1OC(=O)c1ccco1`, the “inhibition” value was 8.45% [at 6.25 µM].
Regarding `COc1cc(/C=N/NC(=O)c2ccccc2O)ccc1OC(=O)CC1SC(=O)NC1=O` (configuration not stated), the IC50 is 33.4 µM (active).
As for `COCCCOc1ccnc(CS(=O)c2nc3ccccc3[nH]2)c1C` (configuration not stated), the “inhibition” value was 28.1%.
For the compound `c1nc2sc3c(c2c2nnnn12)CCC3`, the “inhibition” value is 19.6%.
`COc1cc(/C=C2/C(=O)NN(c3cccc(C)c3)C2=O)ccc1OC(=O)c1ccco1`: the IC50 was 27.4 µM (active).
Take `CCN=c1scc(C)n1/N=C/c1cc(Br)c(O)c(OC)c1`: the IC50 is 14.6 µM (active).
The same measure, in the same setting: next, `COc1cc(/C=N/NC(=O)c2c(-c3ccccc3)noc2C)ccc1O`: 4.78 µM (active).
For `COc1ccc(S(=O)(=O)N2CCN(CC(=O)Nc3cccc(OC)c3)CC2)cc1`, the “inhibition” value is 27.5%.
With `Nc1ccc(NC(=O)NC2CCCCC2)cc1`, the IC50 was 9.21 µM (active).
On the same count and under the same terms, the result for `CCOc1cc(/C=N\NC(=O)CC(=O)NCCc2ccccc2)ccc1O` reads 4.71 µM (active).
For `CCN(CC)c1ccc(NC(=O)c2cccc(C)c2OC)c(C)c1`, the IC50 is 14.9 µM (active).
On the same count and under the same terms, next, `O=C(O)CN1C(=O)/C(=C/c2ccc(N3CCCCC3)o2)SC1=S`: 38.4 µM (active); `Oc1cc(O)c2c(c1)OC(c1ccc(O)c(O)c1)C(O)C2` (configuration not stated): 3.95 µM (active).
The same measure, in the same setting: the result for `COc1ccc(-c2ccc(OC(=O)NC3CCS(=O)(=O)C3)cc2)cc1` (configuration not stated) reads 5.8 µM (active).
As for `CN(C)c1ccc(N2CC(C)(C)C2=O)cc1`, the IC50 is 3.63 µM (active).
Consider `Cc1ccc2oc(=O)c(/C=C(\O)C(C)(C)C)nc2c1`, for which the IC50 was 6.56 µM (active).
With `CCc1ccc(OCc2nnc(SCC(=O)Nc3cccc(C(=O)N4CCOCC4)c3)o2)cc1`, the “inhibition” value is -25.4%.
Turning to `Cc1c(/C=N/NC(=O)c2ccc(O)cc2)c2ccccn2c1C(=O)c1ccc(F)cc1`, the “inhibition” value is -8.33%.
The same measure, in the same setting: the result for `CCOC(=O)C1=C(N)n2c(s/c(=C\c3ccco3)c2=O)=C(C(=O)OCC)C1c1ccco1` (configuration not stated) reads -0.39%.
Regarding `CCCn1c(=O)c2ccccc2n2c(=S)[nH]nc12`, the IC50 is 3.07 µM (active).
Still for that read-out and setting: the result for `CCn1c(SCC(=O)Nc2ccc(N(C)C)cc2)nnc1C1CC1` reads 5.16 µM (active).
In the case of `COc1cccc(N2CC(=O)Nc3c(oc4nc(-c5ccccc5)cc(C)c34)C2=O)c1`, the “inhibition” value was -11.9%.
Still for that read-out and setting: next, `Cc1nc2cc(NCc3nc4ccccc4n3Cc3ccccc3)ccc2n1C`: 26.8%.
Take `Cc1ccsc1C(=O)NCc1ccccc1Cl`: the IC50 is 81.4 µM (active).
The same measure, in the same setting: the result for `COC1=C(Nc2ccc(O)cc2)C(=O)c2ccccc2C1=O` reads 5.25 µM (active).
With `N#C/C(=C\c1coc2ccc(O)cc2c1=O)C(=O)Nc1nc2ccccc2s1`, the IC50 is 80.4 µM (active).
For the compound `CN(C)c1ccc(NC2=C([N+](=O)[O-])CS(=O)(=O)C2)cc1`, the IC50 is 3.14 µM (active).
With `Cc1cc(C)nc(NC2=NCC(=O)N2c2cc(Cl)cc(Cl)c2)n1`, the “inhibition” value was -31%.
Take `O=C(C1CC1)N1CCN(c2ccc(O)cc2)CC1`: the IC50 is 3.4 µM (active).
Regarding `CCOC(=O)c1c(C)[nH]c(C)c1C(=O)CSc1nc2ccccc2[nH]1`, the “inhibition” value is 6.27%.
Take `Oc1ccccc1C(=S)N1CCCCCC1`: the IC50 was 13.9 µM (active).
As for `CN(C)c1ccc(NC(=O)CSc2nc3c(c(=O)[nH]2)CCCC3)cc1`, the IC50 was 2.47 µM (active).
`Nc1ncnc2oc(-c3ccco3)c(-c3ccco3)c12`: the “inhibition” value is -28.1%.
Consider `C/C(=N\NC(=O)CSc1nc2ccccc2o1)c1ccc(O)cc1`, for which the IC50 was 6.4 µM (active).
Consider `COc1cc(N2C(=O)C=CC2=O)c(OC)cc1Cl`, for which the “inhibition” value was -17.9%.
Same read-out and setting: the result for `Cc1ccc2oc(C(=O)Nc3nonc3C)c(C)c2c1` reads 17.9%.
For `CCCNC(=O)NS(=O)(=O)c1ccc(Cl)cc1`, the “inhibition” value is 14.3%.
Still for that read-out and setting: next, `O=C(O)CSc1cc(NS(=O)(=O)c2ccc(Cl)cc2)c2ccccc2c1O`: -205%; `O=C(O)c1cc(S(=O)(=O)Nc2ccc3oc(=O)sc3c2)ccc1O`: 13.4% [at 50 µM].
On to `O=C1CCCC2=C1C(c1ccc(Br)cc1)c1c([nH]c(=S)[nH]c1=O)N2` (configuration not stated), for which the half-maximal inhibitory concentration (IC50) is 92 µM (active).
For the compound `COc1cc(/C=N/N(C)c2ccccc2)ccc1O`, the IC50 is 8.84 µM (active).
The same measure, in the same setting: next, `C[c-]1[c-](C)[c-](C)[c-](C)[c-]1C.[Fe].c1cc2nccc(N3CCCC3)[c-]2c1` (configuration not stated): 5.8 µM (active); `O=c1cc(CSc2ccc(Cl)cc2)[nH]c2[nH]n(-c3ccccc3)c(=O)c12`: 16.2 µM (active).
On to `COc1cc(CNc2ccc3c(c2)CCC3)cc(OC)c1O`, for which the IC50 was 11.4 µM (active).
On to `CN1c2ccc(C=O)c3c(C=O)ccc(c23)N(C)C1(C)C`, for which the IC50 is 17.5 µM (active).
As to `COc1cc(/C=N/Nc2ccccn2)ccc1O`, the IC50 was 8.27 µM (active).
As for `S=c1[nH]nc(COc2ccccc2)n1/N=C/C=C/c1ccco1`, the “inhibition” value is 21.1%.
Regarding `CCOc1cc(/C=N/NC(=O)N/N=C/c2ccc(O)c(OCC)c2)ccc1O`, the IC50 was 2.03 µM (active).
As to `O/N=C(\c1ccc2c(c1)OCCO2)C1CCCCC1`, the “inhibition” value was -5.27%.
Regarding `Cc1ccc(CNc2ccc3c(c2)ncn3C(C)C)cc1`, the IC50 was 12.7 µM (active).
Consider `O=C(/C=C/c1ccc(Br)o1)NCc1ccccc1`, for which the “inhibition” value is 0.14%.
The same measure, in the same setting: next, `CCCN1C(=O)/C(=C/c2ccc(OCc3ccc(C(=O)O)cc3)c(OC)c2)NC1=S`: 19.4%.
As for `CCOC(=O)C1=C(C)NC(=S)NC1c1ccc(OC(=O)c2ccco2)cc1` (configuration not stated), the “inhibition” value was 27.4%.
On the same count and under the same terms, the result for `CCCC1Nc2ccc(C(=O)O)cc2C2C=CCC12` (configuration not stated) reads 8.3%; that for `CCOC(=O)NNc1ccc2nonc2c1[N+](=O)[O-]`, 10.1%.
Consider `Cc1cc(C)nc(SCc2cc(=O)c(OC(=O)c3ccc(S(=O)(=O)N4CCCC4)cc3)co2)n1`, for which the “inhibition” value was 7.74%.
Consider `COc1ccc2c(c1)-c1nc(/N=C/c3ccc(O)c(OC)c3)sc1CC2`, for which the IC50 is 3.97 µM (active).
Turning to `O=C1ON=C(c2ccccc2)/C1=C/c1ccc(O)c(O)c1`, the half-inhibitory concentration (IC50) was 7.26 µM (active).
For the compound `CCC(C)[C@H](N)c1nnc(SCC(=O)Nc2cccc(Cl)c2)o1` (some centres not stated), the “inhibition” value is -16.3%.
As for `CN(C)c1ccc(NC(N)=S)cc1`, the IC50 is 3.1 µM (active).
For `CC(=O)c1ccc2c3c(cccc13)C(=O)N(c1c(C)nn(C)c1C)C2=O`, the “inhibition” value was -5.47%.
For the compound `O=c1[nH]c(=O)c2nnc(N/N=C\c3ccc(O)cc3)nc2[nH]1`, the IC50 was 7.96 µM (active).
In the case of `CN(C)c1ccc(NC(=O)COC(=O)Cn2nnc3ccccc32)cc1`, the IC50 is 4.51 µM (active).
In the case of `O=C(O)c1ccc(NS(=O)(=O)c2ccc3c(c2)C2C=CCC2C(c2ccccc2F)N3)cc1` (configuration not stated), the “inhibition” value was 24.8%.
Still for that read-out and setting: the result for `COc1cc(C2NC(=S)NC(C)=C2C(=O)Nc2cc(C)cc(C)c2)ccc1O` (configuration not stated) reads 23.4% [at 50 µM]; that for `O=C(O)c1cc(-c2ccco2)nc2ccc(Br)cc12`, 13.5%.
On to `CN=c1scc(-c2ccco2)n1/N=C/c1ccc(O)c(O)c1`, for which the IC50 is 8.2 µM (active).
